# Results: PubChem BioAssay AID1347165 (National Center for Advancing Translational Sciences (NCATS), 2019)
# Screen size: about 220,000 compounds; about 5,700 (2.6%) were called active. Another 18% or so got no clear call; they are omitted. The sample as a whole holds a higher share of actives than the screen did. Values without a mark were called inactive. Calls come from the whole dose curve; as a rule, active = well fitted inhibition curve with a large enough effect; inconclusive = small, poorly fitted or top-dose-only effect; inactive = no such curve, though single readings can be large or run the other way.
# Target: Lysine-specific demethylase 5B (Homo sapiens) (UniProt Q9UGL1)
# Test: Primary screen for KDM5B Histone Demethylases FDH-coupled qHTS; note: nearly all actives have a fitted effect of over 70% in size; for activity change, negative = inhibition: 0% is about no effect
# Conditions: FDH-coupled NADH fluorescence (FDH is formaldehyde dehydrogenase); series mostly up to 57.7 µM; activity change, negative = inhibition: at the top concentration
# In short: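 KDM5BΔAP (200 nM final) in 50 mM HEPES pH 7.5, 0.01% Tween-20 was preincubated 10 min at RT with compound over a concentration range. Substrate mix (H3K4me3 12.5 µM, α-KG 25 µM, Fe²⁺, ascorbate, NAD⁺, FDH) was added, and NADH fluorescence change over 30 min gave dose-response curves.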
# Potency is the fitted concentration of half-maximal effect.
# Sequence of Lysine-specific demethylase 5B (Homo sapiens) (Q9UGL1 whole entry, looked up): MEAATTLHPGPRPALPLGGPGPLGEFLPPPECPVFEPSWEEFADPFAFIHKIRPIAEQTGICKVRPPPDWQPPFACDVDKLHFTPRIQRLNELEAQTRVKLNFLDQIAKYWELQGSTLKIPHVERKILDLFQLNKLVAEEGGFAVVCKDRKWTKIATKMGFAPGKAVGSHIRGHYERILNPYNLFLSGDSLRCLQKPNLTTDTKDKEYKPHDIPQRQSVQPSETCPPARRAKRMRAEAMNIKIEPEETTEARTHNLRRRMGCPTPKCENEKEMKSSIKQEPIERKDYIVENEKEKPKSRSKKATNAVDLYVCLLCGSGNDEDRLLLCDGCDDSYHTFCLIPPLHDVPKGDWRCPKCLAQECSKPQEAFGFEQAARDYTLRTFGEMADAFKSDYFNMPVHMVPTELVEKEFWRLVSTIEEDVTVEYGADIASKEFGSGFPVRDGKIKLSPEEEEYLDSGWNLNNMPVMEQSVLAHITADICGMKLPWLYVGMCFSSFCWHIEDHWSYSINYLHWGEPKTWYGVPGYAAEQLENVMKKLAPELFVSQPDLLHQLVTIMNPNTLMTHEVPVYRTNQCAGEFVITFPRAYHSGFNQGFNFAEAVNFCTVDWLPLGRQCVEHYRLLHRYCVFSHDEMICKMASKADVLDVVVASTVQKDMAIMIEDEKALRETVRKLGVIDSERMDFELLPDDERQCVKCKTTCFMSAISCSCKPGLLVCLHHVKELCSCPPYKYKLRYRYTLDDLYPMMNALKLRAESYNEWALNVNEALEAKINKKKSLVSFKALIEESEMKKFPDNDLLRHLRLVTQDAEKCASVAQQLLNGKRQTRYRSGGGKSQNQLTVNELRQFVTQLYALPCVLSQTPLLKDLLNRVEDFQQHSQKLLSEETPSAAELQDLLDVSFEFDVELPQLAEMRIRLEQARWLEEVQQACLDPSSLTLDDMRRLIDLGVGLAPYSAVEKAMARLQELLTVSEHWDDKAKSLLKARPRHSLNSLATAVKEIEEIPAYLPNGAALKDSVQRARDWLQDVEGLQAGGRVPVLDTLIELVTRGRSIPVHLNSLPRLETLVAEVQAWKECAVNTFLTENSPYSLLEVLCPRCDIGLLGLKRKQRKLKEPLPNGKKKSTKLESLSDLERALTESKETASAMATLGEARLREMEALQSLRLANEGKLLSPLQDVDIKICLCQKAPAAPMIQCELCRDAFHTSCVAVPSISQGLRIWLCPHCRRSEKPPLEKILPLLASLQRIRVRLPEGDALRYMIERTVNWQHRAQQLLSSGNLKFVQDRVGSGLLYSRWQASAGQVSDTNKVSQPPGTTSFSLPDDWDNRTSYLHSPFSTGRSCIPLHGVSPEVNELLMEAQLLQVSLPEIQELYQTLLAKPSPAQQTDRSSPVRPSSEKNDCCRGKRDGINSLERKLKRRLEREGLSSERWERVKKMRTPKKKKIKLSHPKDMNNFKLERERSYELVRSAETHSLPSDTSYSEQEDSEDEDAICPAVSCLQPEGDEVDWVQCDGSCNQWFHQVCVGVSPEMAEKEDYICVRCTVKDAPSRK
Compound,"activity change, negative = inhibition",Potency
COc1ccc(OC)c(CC(C(=O)Nc2ccc(F)cc2)c2nn[nH]n2)c1 (stereo not given),-1.51%,
CC(=O)Nc1ccc(SC2CCCCCC2=O)cc1 (stereo not given),-10.9%,
CCN(c1ccc(NC(=O)c2nccnc2N)cc1)C(C)C,-22.1%,
Cc1[nH]c(=O)[nH]c(=O)c1CCC(=O)Nc1nc(C(C)C)cs1,-2.21%,
CC(=O)Nc1scc(-c2cc(C)ccc2C)c1C#N,-19.7%,
Cc1noc(-c2ccc(OC3CN(C(=O)c4ccco4)C3)cc2)n1,-1.11%,
COc1ccc2[nH]c(C(=O)N[C@@H]3CN(S(C)(=O)=O)C[C@H]3CN(C)C)cc2c1,,28.2 µM (active)
O=C(NC1CCN(c2cc(-c3ccccc3)[nH]n2)CC1)c1cccs1,5.39%,
N#Cc1ccc(CCC(=O)Nc2ccc3ccccc3n2)cc1,-9.01%,
O=C(Nc1ccccc1)N1CCc2nc(-c3ccccc3)nc(-c3ccc(Cl)cc3)c2C1,4.08%,
O=C(NCC1CC1)c1nc2c(o1)CCN(Cc1cccc(F)c1F)CC2,-26.9% [at 86.2 µM],
Cc1cnc(CCNC(=O)c2ccco2)n1C1CCC1,-24%,
CCC(CC)NC(=O)c1ccc(-c2nnc3ccc(NC(=O)C4CCC4)cn23)cc1,,10 µM (active)
O=C(Cc1cccn1-c1ccccc1)N1CCOCC1,-6.08%,
Cc1ccc(-c2cc(N3CCCN(C(=O)c4nn(C)c5ccccc45)CC3)n[nH]2)cc1C,-17.1%,
COc1ccc(S(=O)(=O)NCCOc2ccccc2)cc1F,-1.73%,
CN(C)CCNC(=O)C[C@@H]1c2nc(NC(=O)c3ccc(C(C)(C)C)cc3)sc2C[C@@H]2[C@](C)(CO)[C@H](O)CC[C@]21C,0.551%,
COC(=O)CN(CC(=O)NC(N)=O)Cc1ccccc1,10.4%,
CC(C)C(=O)NC(Nc1ccccc1Cl)(C(F)(F)F)C(F)(F)F,-7.69%,
FC(F)(F)c1cccc(-c2cc(C3=CCOCC3)c3cncn3c2)c1,,35.5 µM (active)
COc1ccc(S(=O)(=O)NCCc2noc(-c3ccncc3)n2)cc1,13.7%,
Cn1c(Oc2cccc(Cl)c2)nc2c1c(=O)n(Cc1ccc(F)cc1)c(=O)n2C,4.11%,
CNC(=O)CCN(C)c1nccc(-c2ccc(C)nc2C)n1,,25.1 µM (active)
CCNC(=O)NC(=O)C(C)OC(=O)c1ccc(C(=O)OC)cc1 (stereo not given),8.54%,
Cc1ccc(N(CC(=O)NC2CCCCCCC2)S(=O)(=O)N(C)C)cc1,15.6%,
Cc1nn(C)cc1CNC(=O)c1cc2nc(-c3ccc(Cl)s3)cc(C(F)(F)F)n2n1,33.1%,
O=C(COC(=O)c1cc2ccccc2[nH]1)NCc1ccc(F)cc1,-15.2%,

Compound,"activity change, negative = inhibition",Potency
Cc1ccc(C(=O)C(C)OC(=O)Cc2n[nH]c(=O)c3ccccc23)cc1C (stereo not given),15.4%,
O=C(Cc1ccc(Cl)cc1)N1CCc2c(nc3cc[nH]n3c2=O)C1,,31.6 µM (active)
Cc1ccccc1-c1cc(C(=O)NCCN2CCNC2=O)c2c(c1)N(C)CCO2,,39.8 µM (active)
O=C(c1cccc(C(F)(F)F)c1)N1C[C@@H](CO)[C@H](c2ccccn2)C1,-1.06%,
COc1ccc(OC)c2[nH]c(C(=O)NCC(=O)Nc3nc(C)cs3)cc12,29.2%,
CNC(=O)c1cccc(CNC(=O)C=C(C)C)c1,-5.74%,
CN(Cc1ccccc1)C(=O)C1(C)CCCc2cnc(Nc3cccnc3)nc21 (stereo not given),-27.2% [at 86.2 µM],
CCCNC(=O)C(NC(=O)c1cccc(OC)c1)C1CCN(C(=O)c2ccccc2F)CC1 (stereo not given),-11.5%,
O=C1NC(C(=O)NCc2ccccn2)Cn2cccc21 (stereo not given),-25.1%,
CNC(=O)[C@@H]1CN(C(=O)Cc2cccnc2)C[C@H]1COC,-8.75%,
Cc1ccc(NC(=O)Cn2cccc2-c2nc(-c3ccc4c(c3)OCO4)no2)cc1Cl,3.09%,
O=C(Nc1ccc(SC2CCCC2)cc1)C1CCCC1,-1.52%,
C/C=C/c1ccc(OCC(=O)N2CCN(S(=O)(=O)c3ccccc3)CC2)c(OC)c1,-5.54%,
CC(=O)c1ccc(NC(=O)N2CCc3c(nc(-c4ccc(F)cc4)[nH]c3=O)C2)cc1,,25.1 µM (active)
Cc1cn2nc(C(=O)NCc3cccs3)cc2c(N2CCCC2)n1,-2110%,
CNc1c(NC(=O)Cc2ccc(OC)c(OC)c2)c(=O)oc2ccccc12,-4.5%,
Cc1[nH]c2ccccc2c1C(=O)C(C)Sc1nnc(C2CC2)o1 (stereo not given),1.67%,
Cc1cccc(-n2nc(-c3c(C)nc4scc(CC(=O)NCc5ccco5)n4c3=O)cc2C)c1C,,31.6 µM (active)
N#Cc1cc2c(nc1SCC(=O)NCCc1ccccc1)CCCC2,0.324%,
CN(CC(=O)NCCN1CCOCC1)S(=O)(=O)c1ccc(F)cc1,18%,
Cc1nc(NC(C)C)sc1C(=O)Nc1ccccc1,-3.94%,
O=C(NC1CCCCC1)c1cc(C2CC2)on1,20.7%,
Cc1c(-c2ccccc2)oc2c(C(=O)N3CCN(C(=O)c4ccccc4)CC3)cccc2c1=O,-12.4%,
O=C(NCCc1ccc(Cl)cc1)c1ccc2nc(CCc3ccccc3)oc2c1,-15%,
CSc1ccc(CNC(=O)c2noc(-c3ccc(C)cc3)n2)cc1,-6.66%,
NCc1ccccc1-c1cccc(C(F)(F)F)c1,-5.98% [at 149 µM],
CC(CC#N)NC(=O)c1cc2ccccc2cc1NC(=O)OC(C)(C)C (stereo not given),40.3%,

Compound,"activity change, negative = inhibition",Potency
Cc1ccc(OCC(=O)Nc2ccc3oc(=O)ccc3c2)cc1C,-15.1%,
CCc1noc(-c2cn(C3CCN(C(=O)C4(c5ccccc5)CC4)C3)nn2)n1 (stereo not given),15%,
COc1ccc(CN2C[C@H](O)C[C@H]2c2nc(-c3ccc4c(c3)OCO4)no2)c(OC)c1OC,-8.22%,
CCCn1nc(C(=O)Nc2sc3c(c2C(N)=O)CCC3)c2ccccc2c1=O,-13.1%,
Cc1cccc(-c2cnc3n[nH]c(-c4ccc5c(c4)OCO5)c3n2)c1,7.1% [at 86.2 µM],
O=C(NC1CC1)c1ccc2c(c1)C1(CCN(CC3CC3)C1)CN2Cc1ccccc1 (stereo not given),,31.6 µM (active)
COCCn1c(C(=O)NCc2ccncc2)nc2ccccc2c1=O,11.4%,
COCCc1noc(-c2ccc(NC(C)c3ncccc3C)nc2)n1 (stereo not given),,28.2 µM (active)
Cc1ccc(C(=O)N2CCC3(CC2)NC(=O)N(Cc2ccc(F)cc2)C3=O)cc1,1.93%,
CN(C)c1cccc(Nc2cc3c(cn2)NCCN(Cc2ccccc2)C3)c1,,25.1 µM (active)
CCc1nonc1NC(=O)COc1ccc(C)c(C)c1,7.03%,
CC(NC(=O)/C=C/c1ccsc1)C1CCCO1 (stereo not given),22.6%,
CNC(=O)c1cccc(NC(=O)CC(C)(C(=O)O)c2ccccc2)c1 (stereo not given),1.72%,
S=C(NCCc1ccc(Cl)cc1)Nc1ccc(Oc2ccccc2)cc1,3.85%,
O=C(NC1CCCN(c2cc(-c3ccc(Cl)cc3)[nH]n2)C1)c1ccncc1 (stereo not given),-2.2%,
CC(NC(=O)c1ccco1)c1ccc(-c2ccccc2)cc1 (stereo not given),13.8%,
COC(=O)[C@@H]1CN(C(=O)c2cccnc2)CCN1C(C)=O,-12% [at 115 µM],
Cc1ccc(-c2ccc3nnc(CNC(=O)c4ccncc4)n3n2)cc1C,,28.2 µM (active)
CCCCCC1CC(COc2ccccc2)OC1=O (stereo not given),26.8%,
CN(C)C[C@@H]1CN(c2ncccn2)C[C@H]1NC(=O)c1cc(Cl)ccc1F,,31.6 µM (active)
O=C(NC1CCCN(c2cc(-c3ccc(F)cc3)[nH]n2)C1)c1ccc(Br)cc1 (stereo not given),7.03%,
O=C(NCC1CC1)c1nc2c(o1)CCN(CCc1ccccc1)CC2,-23.1% [at 86.2 µM],
O=C(Cn1cnc2c(Cl)cc(Cl)cc2c1=O)N(C1CCCC1)C1CCS(=O)(=O)C1 (stereo not given),11.5%,
CCCS(=O)(=O)N1CCC2(CC1)C(OC)C(=O)N2CC1CC1 (stereo not given),23.4%,
N#Cc1cccc(CN2C[C@H](O)C[C@H]2c2nc(-c3ccccn3)no2)c1,-20.8% [at 86.2 µM],
COc1cccc(CN2CCc3c(cc(C(=O)NCCN4CCCCC4)n3C)C2)c1,,22.4 µM (active)
O=C(NCc1ccccc1C(F)(F)F)c1cc2n(n1)CC(c1ccc3c(c1)OCO3)OC2 (stereo not given),,31.6 µM (active)

Compound,"activity change, negative = inhibition",Potency
CC(=O)Nc1cccc(-c2n[nH]c3c2CC(=O)N(Cc2ccccc2F)C3)c1,19% [at 86.2 µM],
COc1ccc(OC2CN(CC3CCCCC3)C2)cc1,27.3% [at 149 µM],
CC(Sc1nc(N)cc(N)n1)C(=O)c1ccc(Cl)cc1 (stereo not given),8.79%,
COc1nccnc1NC1CCN(C(=O)NCc2ccccc2)CC1,,28.2 µM (active)
Cc1cc2oc(=O)cc(CN3CCN(S(=O)(=O)c4ccc5c(c4)OCCO5)CC3)c2cc1C(C)C,9.68%,
Cc1ccccc1NC(=O)C(C)Sc1ccc(C(F)(F)F)cn1 (stereo not given),35.1%,
COc1ccc(-c2[nH]ncc2CN2CCCC(C(=O)NCc3ccccc3)CCNC(=O)CC2)cc1 (stereo not given),-19.8%,
Cc1cccc(C)c1NC(=O)CSc1nc(C)c(C)o1,19.2%,
Cc1cn2nc(C(=O)NCc3ccc(F)cc3)cc2c(N2CCCC2)n1,,25.1 µM (active)
CC1(c2cccnc2)N(Cc2ccccc2)C(=O)OC12CCN(C(=O)c1cccc(Cl)c1)CC2 (stereo not given),-16%,
CCCC(=O)Nc1ccc(-c2csc(NC)n2)cc1,-0.547%,
C=CCNC(=O)N1CC[C@@H](CC(=O)O)[C@@H](CC2=NCCc3ccc(C)cc32)C1,-15.8% [at 86.2 µM],
O=C1Cc2cc(-c3csc(Nc4ccc(F)cc4)n3)ccc2N1,-0.328%,
O=C(c1cccc(Br)c1)N1CCN(C2=NS(=O)(=O)c3ccccc32)CC1,13%,
O=C(c1ccoc1)N1CCCN(C(=O)C2COc3ccccc3C2)CC1 (stereo not given),-12.2%,
Cn1cccc1CN1CCC2(CC1)CNc1ccccc1[S+](=O)([O-])N2,-25.4%,
CCOc1ccccc1C(=O)N1CCC(Oc2ncccc2C(=O)N(C)C)C1 (stereo not given),-1.4%,
Fc1ccc2oc([C@H]3CCN(C4CCOCC4)C3)nc2c1,,44.7 µM (active)
c1ccc(-c2noc(-c3ccccc3OC3CCNC3)n2)cc1 (stereo not given),,20 µM (active)
NC(N)=N/N=C/c1ccc([N+](=O)[O-])cc1,8.86%,
CN=c1scc(-c2cccs2)n1/N=C/c1cccs1,4.26%,
Cc1ccc(S(=O)(=O)NC(=O)c2cccc(C)c2)cc1,-7.21%,
COc1cccc(-c2cn3c(n2)NCCC3)c1,,25.1 µM (active)
CCOc1cc(C2CC(=O)NC(SCC(=O)OC)=C2C#N)ccc1O (stereo not given),-15.6%,
